Screening data (PubChem BioAssay)
Most compounds without a hit are left out; they make up all but 4% or so of the library.
TWEAK-Fn14 inh – inhibitors of TWEAK-Fn14 interaction signaling; TWEAK-stimulated Fn14 reporter cells, luciferase luminescence, 8 h; inhibition, % at 10 µM; hit rate 2% among 360,000; in the data active = inhibition above about 50%
Peg3 prom inh – inhibitors of Peg3 promoter. AID 588405. hit rate 1.7% among 360,000. HeLa PEG-Prom luciferase reporter, luminescence, overnight. inhibition, % at 20 µM;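 active = inhibition of at least 50% at 20 µM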
KKLEB tox – reduces viability of KKLEB cystic fibrosis airway cells; KKLEB CF airway cells viability, ATPlite luminescence, overnight; active compounds read low; cells stimulated with P. aeruginosa culture filtrate; activity change (cytotoxicity), % at 5 µM; hit rate 0.36% among 360,000; AID 602141;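 active = corrected activity change at or below -50% at 5 µM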
TROY signal inh – TROY signaling inhibition. hit rate 0.98% among 360,000. AID 1347056. inhibition, % at 10 µM. Q293 LMP1-TROYcd NF-kB luciferase reporter, 4 h;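 active = compounds whose plate-normalised and pattern-corrected inhibition of the luciferase reporter signal at the single screening dose is 50% or more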
HIF-2a inh – HIF-2a inhibition; 786-0 RCC cells HIF-2a reporter, luciferase luminescence, overnight; inhibition, % at 18.8 µM; hit rate 0.72% among 360,000; AID 624352;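 active = inhibition of the luminescence signal of 40% or more relative to plate controls, in a single-dose primary screen at 18.75 µM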
CF NFkB block – inhibitors of cystic fibrosis induced NF-kB; inhibition, % at 5 µM; hit rate 0.86% among 360,000; KKLEB NF-kB-GFP reporter, PAF-induced, GFP fluorescence overnight;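 active = at least 50% inhibition at 5 µM, scaled per plate between neutral and stimulator controls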;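 also: PAF is a Pseudomonas aeruginosa culture filtrate used as stimulus; plate controls were PAF-stimulated DMSO wells for no effect and unstimulated DMSO wells for full effect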
Mdm2-MdmX confirm – confirmation of inhibitors of human Mdm2/MdmX interaction, set 2. shares compounds with HIF-2a inh. SaOS-2 split-luciferase Mdm2/MdmX complementation, luminescence. inhibition, % at 8 µM. hit rate 99% among 740. AID 504601;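 active = mean inhibition of the luminescence signal across two replicates at or above 26 percent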
Target sequence (O15151 whole entry, looked up): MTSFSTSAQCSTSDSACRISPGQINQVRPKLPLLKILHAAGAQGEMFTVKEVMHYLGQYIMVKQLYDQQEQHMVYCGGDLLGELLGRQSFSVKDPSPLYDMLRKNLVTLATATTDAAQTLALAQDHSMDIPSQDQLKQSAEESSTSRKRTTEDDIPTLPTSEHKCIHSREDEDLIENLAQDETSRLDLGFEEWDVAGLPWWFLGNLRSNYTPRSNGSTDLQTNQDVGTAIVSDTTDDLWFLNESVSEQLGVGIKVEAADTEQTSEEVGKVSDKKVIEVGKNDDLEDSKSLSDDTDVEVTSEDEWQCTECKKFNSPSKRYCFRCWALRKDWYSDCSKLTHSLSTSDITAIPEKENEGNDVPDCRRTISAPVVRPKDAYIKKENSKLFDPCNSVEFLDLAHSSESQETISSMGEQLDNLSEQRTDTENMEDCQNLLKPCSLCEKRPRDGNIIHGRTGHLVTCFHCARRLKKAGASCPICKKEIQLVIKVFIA
Target sequence (Q00987 whole entry, looked up): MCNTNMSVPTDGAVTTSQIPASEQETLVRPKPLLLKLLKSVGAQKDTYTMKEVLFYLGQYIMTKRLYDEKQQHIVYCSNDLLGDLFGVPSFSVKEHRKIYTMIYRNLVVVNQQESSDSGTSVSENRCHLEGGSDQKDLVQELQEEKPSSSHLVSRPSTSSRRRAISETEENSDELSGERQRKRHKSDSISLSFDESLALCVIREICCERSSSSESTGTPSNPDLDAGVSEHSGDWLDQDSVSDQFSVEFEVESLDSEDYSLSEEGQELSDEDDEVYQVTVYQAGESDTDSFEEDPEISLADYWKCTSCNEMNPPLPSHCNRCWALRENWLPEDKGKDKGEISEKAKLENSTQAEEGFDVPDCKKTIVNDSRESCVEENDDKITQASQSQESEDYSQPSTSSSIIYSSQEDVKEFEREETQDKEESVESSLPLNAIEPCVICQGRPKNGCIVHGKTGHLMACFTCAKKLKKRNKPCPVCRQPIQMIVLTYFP
HIF-2a conf – HIF-2a inhibition, single concentration confirmation; shares compounds with HIF-2a inh; 786-0 RCC cells, HIF-2a luciferase reporter luminescence, overnight; inhibition, % at 18.8 µM; hit rate 56% among 1,800;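 active = mean inhibition across four replicates of at least 40 percent at the single tested concentration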
HIF-1a counter – inhibits HIF-1a reporter, a counter-screen for HIF-2a inhibitors | shares compounds with HIF-2a inh | AID 651589 | MiaPaCa-2 HIF-1a luciferase reporter, desferoxamine, overnight | hit rate 72% among 1,800 | inhibition, % at 18.8 µM;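 active = mean inhibition of the reporter signal across four replicates at the single tested dose of 50% or more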
* hit, by the source's call; · = no result shown.

SMILES | TWEAK-Fn14 inh | Peg3 prom inh | KKLEB tox | TROY signal inh | HIF-2a inh | CF NFkB block | HIF-2a conf | HIF-1a counter | others
COCC1CCN(Cc2cn[nH]c2-c2ccc(OC)cc2F)C1 (configuration not stated) | -15 | 0 | 11 | 10 | 18 | -6 | · | ·
CCCCNc1c(-c2cc3ccccc3o2)nc2nc(C)cc(C)n12 | 2 | · | · | -52 | -114 | · | · | ·
CCOC(=O)C(C)Sc1nc2ccccc2c(=O)n1CC (configuration not stated) | -1 | -1 | 4 | -4 | 2 | 11 | · | ·
Cc1cc(NC(=O)c2cc(C3CC3)on2)n(-c2ccccc2)n1 | 2 | 6 | -3 | 9 | -5 | 12 | · | ·
Cn1nnnc1Sc1ncnc2scc(-c3ccccc3Br)c12 | 39 | 79* | -19 | 30 | 49* | 50 | 25 | 75*
Cn1c(=O)[nH]c(=O)c2[nH]c(N(Cc3ccccc3)Cc3ccccc3)nc21 | 5 | 24 | 1 | -6 | 41* | -3 | 11 | -7
COC(=O)c1sccc1NC(=O)Nc1ccc(C)c(C)c1 | 23 | -226 | 11 | 44 | -220 | 6 | · | ·
Cc1ccc2c(c1)Oc1ccc(NC(=O)CCl)cc1C(=O)N2 | 46 | 100* | -73* | -14 | 77* | 87* | 72* | 103* | Mdm2-MdmX confirm=103*
O=C(Nc1cccc(-c2nc3cccnc3s2)c1)c1ccc(Cl)nc1 | 0 | -60 | -2 | -27 | -43 | -25 | · | ·
OCCCNc1c2ccccc2nc2ccccc12 | -17 | 104* | 6 | -121 | 6 | -126 | · | · | Mdm2-MdmX confirm=97*
Cc1ccc(S(=O)(=O)c2ccc(C)cc2)cc1 | 0 | 3 | 2 | -7 | -7 | 8 | · | ·
OCCN1CCN(c2ncnc3c2c(-c2ccccc2)cn3-c2ccc(Br)cc2)CC1 | -11 | 35 | -9 | 10 | 17 | 14 | · | ·
CCOc1ccccc1C(=O)Nc1ccc2nc(N3CCN(c4ncccn4)CC3)cc(C)c2c1 | · | · | · | · | · | · | · | · | Mdm2-MdmX confirm=98*
COCCNC(=O)[C@H](CSCc1ccccc1)N1Cc2ccccc2C1=O | 4 | 11 | -3 | 44 | 48* | 3 | 14 | -6
CCOC(=O)c1ccc(NC(=S)NCCCn2ccnc2)cc1 | -15 | 0 | -6 | 13 | -5 | 13 | · | ·
CCn1c(O)c(/C=C2\C=NN=C2c2ccc(C)cc2)sc1=S | -13 | 13 | 6 | 7 | 10 | -5 | · | ·
O=C(CCCn1c(SCC(=O)c2ccc(O)c(O)c2)nc2ccccc2c1=O)NCC1CCCO1 (configuration not stated) | -13 | 11 | 8 | -4 | 13 | -19 | · | ·
CC(=O)Cn1ncc(Br)c(Br)c1=O | 86* | 98* | -83* | 65* | 97* | 96* | 95* | 105*
CN(C)CCCNC(=O)C[C@H]1C[C@H](C(=O)N2CCCCC2)[C@@]2(CCc3ccccc3)c3[nH]c4ccc(Cl)cc4c3CCN2C1=O | -81 | 95* | -41 | -6 | 81* | 32 | 17 | 103* | Mdm2-MdmX confirm=103*
Cc1cc(C)c2cccc(N)c2n1 | 32 | 10 | 0 | -2 | 15 | -4 | · | ·
CC(=O)n1cc(N(C(=O)CCl)c2ccc(Cl)cc2)c2ccccc21 | 64* | 108* | -94* | -41 | 83* | 98* | 98* | 108*
COc1cccc(/C=N/Nc2cc(-n3nc(C)cc3-c3ccccc3)ncn2)c1O | 61* | 52* | -19 | 26 | 16 | 48 | · | · | Mdm2-MdmX confirm=91*
O=C(O)CCCC(=O)N1N=C(c2ccccc2)CC1c1ccc2c(c1)OCO2 (configuration not stated) | 4 | 3 | 17 | -7 | 5 | 3 | · | ·
O=C(Nc1ccon1)c1ccc(N2CCCCC2)c([N+](=O)[O-])c1 | -11 | -314 | -10 | -54 | -252 | -7 | · | ·
COc1ccc(C2c3ccc(O)cc3Oc3ncn(Cc4ccccc4)c(=N)c32)cc1OC (configuration not stated) | 36 | 22 | 0 | 38 | 58* | 8 | 9 | 51*
SMILES | TWEAK-Fn14 inh | Peg3 prom inh | KKLEB tox | TROY signal inh | HIF-2a inh | CF NFkB block | HIF-2a conf | HIF-1a counter | others
CS(=O)(=O)c1ccc(NC(=O)CCCc2nc3ccccc3c(=O)[nH]2)cc1 | -16 | -5 | 1 | -39 | 13 | 8 | · | ·
CCCCS(=O)(=O)/C=C\C=C/S(=O)(=O)CCCC | 79* | 102* | -71* | 47 | 93* | 84* | · | · | Mdm2-MdmX confirm=102*
CCOC(=O)c1cc2c(=O)n3ccccc3nc2n(CCOC)c1=NC(=O)c1ccncc1 | 3 | 7 | 2 | -3 | 7 | 2 | · | ·
CS(=O)(=O)c1nc(-c2ccccc2)cc(-c2ccccc2)c1C#N | -28 | 101* | -15 | -19 | 76* | 61* | 34 | 106*
Cc1cc(C)nc(SCc2ccc(C(=O)NNC(=O)Nc3cccc(Cl)c3)cc2)n1 | 43 | 75* | -8 | 48 | 90* | 40 | 50* | 105*
C=C1CC2(CC(c3ccccc3)OC(c3ccccc3)C2)OC1=O (configuration not stated) | 87* | 96* | -66* | 23 | 87* | 78* | 91* | 106*
COC(=O)COc1ccc(-c2nccc(-c3ccccn3)n2)cc1 | 61* | -50 | 2 | 9 | 71* | -6 | 91* | 64*
CC(C)n1c(/C=C/[C@@H](O)C[C@@H](O)CC(=O)O)c(-c2ccc(F)cc2)c2ccccc21 | 14 | 28 | -3 | -5 | 39* | 46 | 20 | -39
Cc1ccc(NC(=O)CN2CCCC2)cc1 | 14 | -7 | 2 | 2 | -11 | 0 | · | ·
Cc1cc(C)n(CCC(=O)N/N=C/c2c(O)ccc3ccccc23)n1 | 36 | 65* | 0 | 19 | 22 | -7 | · | · | Mdm2-MdmX confirm=88*
CCCCN1CC(C)(C)[C@H](CC(=O)Nc2ccccc2)C1=O | 8 | 5 | 14 | 0 | -4 | 0 | · | ·
NNC(=O)c1cccc(COc2ccc3c(c2)CCC3)c1 | -15 | -42 | 2 | -79 | 68* | 1 | 53* | -115
